Our source for the Potency values is PubChem BioAssay (NCATS).

Results filed as inconclusive are left out. A call without a number means that no potency is given here. Calls of active or inactive are those of the source. The call rests on the fitted dose curve; in most records, active means well fitted inhibition curve with a large enough effect; inconclusive means small, poorly fitted or top-dose-only effect; inactive means flat fitted curve, though single readings scatter.
Potency means the concentration at half of the fitted maximal effect.

One assay deals with PC15. Put plainly: qHTS profiling for inhibitors of Plasmodium falciparum proliferation (AID 504749). Further: nearly all actives have a fitted effect of over 60% in size. As to conditions: P. falciparum in erythrocytes, SYBR Green DNA, 72 h; series mostly up to 28.7 µM. The method, boiled down: (§1)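 Three-day growth assay of blood-stage parasites in erythrocytes (0.3% parasitemia, 2.5% hematocrit) at 37 C, 5% CO2, quantified by SYBR Green DNA staining after overnight detergent lysis.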
As for `O=P(O)(O)OC[C@H]1O[C@](O)(COP(=O)(O)O)[C@@H](O)[C@@H]1O`, the Potency entry was “inactive”.
The same measure, in the same setting: the entry for `NC(=O)Oc1ccc(Cc2ccccc2)cc1` is “inactive”.
Still for that read-out and setting: then `O=C(O)CCC(=O)c1ccc(-c2ccccc2)cc1`, with “inactive”; and `COc1cc(NCCCC(C)N)c2ncccc2c1` (stereo not given), with 3550 nM (active).
On the same count and under the same terms, the entry for `CCCOc1cc(N)ccc1C(=O)OCCN(CC)CC` is “inactive”; for `CCCCCCCCCCCCOCCCN` it is “inactive”.
Turning to `O=S(=O)(O)CC(S)CS` (stereo not given), the Potency result was “inactive”.
The same measure, in the same setting: the entry for `O=C1[O][Bi][O]c2ccccc21` is “inactive”; for `Cc1ccc(S(=O)(=O)O)cc1C` it is “inactive”.
Still for that read-out and setting: then `CN1C(=O)C[C@@H](C(=O)N[C@@H](Cc2cnc[nH]2)C(=O)N2CCC[C@H]2C(N)=O)NC1=O`, with “inactive”.
Same read-out and setting: the entry for `Cc1cc(-c2ccc(N=Nc3ccc4c(S(=O)(=O)O)cc(S(=O)(=O)O)c(N)c4c3O)c(C)c2)ccc1N=Nc1ccc2c(S(=O)(=O)O)cc(S(=O)(=O)O)c(N)c2c1O` is “inactive”; for `NC(=S)NS(=O)(=O)c1ccc(N)cc1` it is “inactive”; for `COC(=O)CC[C@H](N)C(=O)O` it is “inactive”.
As for `Cc1nc(NS(=O)(=O)c2ccc(N)cc2)nc(C)c1Br`, the Potency result is “inactive”.
The same measure, in the same setting: then `NCC(O)CC(=O)O` (stereo not given), with “inactive”; and `CCCCCCCCCCCC(=O)N(CCO)CCO`, with “inactive”; and `CC(C)(COP(=O)(O)OP(=O)(O)OC[C@H]1O[C@@H](n2cnc3c(N)ncnc32)[C@H](O)[C@@H]1OP(=O)(O)O)C(O)C(=O)NCCC(=O)NCCS` (stereo not given in full), with “inactive”.
On the same count and under the same terms, the entry for `COc1ccc(/C=C/C(=O)OCCC(C)C)cc1` is “inactive”; for `O=C1c2ccccc2CN2C(=O)c3ccccc3CN12` it is “inactive”; for `CC1=CC(=O)NS(=O)(=O)O1` it is “inactive”.
Same read-out and setting: the entry for `CC(CNC(=O)c1cccnc1)NC(=O)c1cccnc1` (stereo not given) is “inactive”.
For `CC(C)(C)CC(C)(C)c1cc(Cc2cc(C(C)(C)CC(C)(C)C)cc(-n3nc4ccccc4n3)c2O)c(O)c(-n2nc3ccccc3n2)c1`, the Potency entry was “inactive”.
Regarding `CCCCC(CC)COS(=O)(=O)O` (stereo not given), the Potency entry was “inactive”.
The same measure, in the same setting: the entry for `CCc1ccc(S(=O)(=O)O)cc1` is “inactive”; for `CO[C@H]1C[C@@H]2CC[C@@H](C)[C@@](O)(O2)C(=O)C(=O)N2CCCC[C@H]2C(=O)O[C@H]([C@H](C)C[C@@H]2CC[C@@H](OC(=O)C(C)(CO)CO)[C@H](OC)C2)CC(=O)[C@H](C)/C=C(\C)[C@@H](O)[C@@H](OC)C(=O)[C@H](C)C[C@H](C)/C=C/C=C/C=C/1C` it is “inactive”; for `CN1C(=O)OC(C)(C)C1=O` it is “inactive”.
Same read-out and setting: the entry for `CC(=O)[C@H]1CC[C@H]2[C@@H]3C=CC4=CC(=O)CC[C@@]4(C)[C@H]3CC[C@]12C` is “inactive”; for `CCC(C)[C@@H](N)C(=O)O` (stereo not given in full) it is “inactive”; for `O=C(O)C1=C(CSc2nnnn2CS(=O)(=O)O)CS[C@@H]2[C@H](NC(=O)[C@H](O)c3ccccc3)C(=O)N12` it is “inactive”.
On the same count and under the same terms, the entry for `CCCCO` is “inactive”; for `NC(=O)[C@@H]1CCCN1C(=O)[C@H](Cc1cnc[nH]1)NC(=O)[C@@H]1CCC(=O)N1` it is “inactive”.
For the compound `CCOc1ccc(S(=O)(=O)O)c2cccnc12`, the Potency entry is “inactive”.
As for `[O-][N+](=Nc1ccccc1)c1ccccc1`, the Potency result was “inactive”.
The same measure, in the same setting: then `CN[C@@H]1[C@H](O[C@H]2[C@H](O[C@H]3[C@H](O)[C@@H](O)[C@H](N=C(N)N)[C@@H](O)[C@@H]3N=C(N)N)O[C@@H](C)[C@]2(O)C=O)O[C@@H](CO)[C@H](O)[C@H]1O`, with “inactive”; and `CCC(O)c1ccccc1` (stereo not given), with “inactive”.
The same measure, in the same setting: then `NC(=O)[C@H]1O[C@@H](O)[C@H](O)[C@@H](O)[C@@H]1O`, with “inactive”; and `CCN(CC)CCOC(=O)c1cccnc1`, with “inactive”; and `CCOC(C)OCC`, with “inactive”.
Same read-out and setting: then `NC(=O)C1c2ccccc2CCc2ccccc21`, with “inactive”; and `Nc1nc(=O)n([C@@H]2CS[C@H](CO)O2)cc1F`, with “inactive”.

The subject of the next assay is PC26. Described as above. As to conditions: P. falciparum in erythrocytes, SYBR Green DNA, 72 h; series mostly up to 28.7 µM. The method, boiled down:
as §1
With `O=P(O)(O)OC[C@H]1O[C@](O)(COP(=O)(O)O)[C@@H](O)[C@@H]1O`, the Potency result was “inactive”.
Still for that read-out and setting: the entry for `NC(=O)Oc1ccc(Cc2ccccc2)cc1` is “inactive”.
On the same count and under the same terms, the entry for `O=C(O)CCC(=O)c1ccc(-c2ccccc2)cc1` is “inactive”; for `COc1cc(NCCCC(C)N)c2ncccc2c1` (stereo not given) it is 1690 nM (active); for `CCCOc1cc(N)ccc1C(=O)OCCN(CC)CC` it is “inactive”.
Same read-out and setting: the entry for `CCCCCCCCCCCCOCCCN` is “inactive”; for `O=S(=O)(O)CC(S)CS` (stereo not given) it is “inactive”; for `O=C1[O][Bi][O]c2ccccc21` it is “inactive”.
As to `Cc1ccc(S(=O)(=O)O)cc1C`, the Potency entry was “inactive”.
On the same count and under the same terms, then `CN1C(=O)C[C@@H](C(=O)N[C@@H](Cc2cnc[nH]2)C(=O)N2CCC[C@H]2C(N)=O)NC1=O`, with “inactive”.
Same read-out and setting: then `Cc1cc(-c2ccc(N=Nc3ccc4c(S(=O)(=O)O)cc(S(=O)(=O)O)c(N)c4c3O)c(C)c2)ccc1N=Nc1ccc2c(S(=O)(=O)O)cc(S(=O)(=O)O)c(N)c2c1O`, with “inactive”; and `NC(=S)NS(=O)(=O)c1ccc(N)cc1`, with “inactive”.
Still for that read-out and setting: then `COC(=O)CC[C@H](N)C(=O)O`, with “inactive”; and `Cc1nc(NS(=O)(=O)c2ccc(N)cc2)nc(C)c1Br`, with “inactive”.
`NCC(O)CC(=O)O` (stereo not given): the Potency entry is “inactive”.
Still for that read-out and setting: then `CCCCCCCCCCCC(=O)N(CCO)CCO`, with “inactive”; and `CC(C)(COP(=O)(O)OP(=O)(O)OC[C@H]1O[C@@H](n2cnc3c(N)ncnc32)[C@H](O)[C@@H]1OP(=O)(O)O)C(O)C(=O)NCCC(=O)NCCS` (stereo not given in full), with “inactive”.
Consider `COc1ccc(/C=C/C(=O)OCCC(C)C)cc1`, for which the Potency result was “inactive”.
Same read-out and setting: then `O=C1c2ccccc2CN2C(=O)c3ccccc3CN12`, with “inactive”.
Regarding `CC1=CC(=O)NS(=O)(=O)O1`, the Potency entry was “inactive”.
On the same count and under the same terms, the entry for `CC(CNC(=O)c1cccnc1)NC(=O)c1cccnc1` (stereo not given) is “inactive”; for `CC(C)(C)CC(C)(C)c1cc(Cc2cc(C(C)(C)CC(C)(C)C)cc(-n3nc4ccccc4n3)c2O)c(O)c(-n2nc3ccccc3n2)c1` it is “inactive”; for `CCCCC(CC)COS(=O)(=O)O` (stereo not given) it is “inactive”.
Turning to `CCc1ccc(S(=O)(=O)O)cc1`, the Potency entry was “inactive”.
On the same count and under the same terms, the entry for `CO[C@H]1C[C@@H]2CC[C@@H](C)[C@@](O)(O2)C(=O)C(=O)N2CCCC[C@H]2C(=O)O[C@H]([C@H](C)C[C@@H]2CC[C@@H](OC(=O)C(C)(CO)CO)[C@H](OC)C2)CC(=O)[C@H](C)/C=C(\C)[C@@H](O)[C@@H](OC)C(=O)[C@H](C)C[C@H](C)/C=C/C=C/C=C/1C` is “inactive”.
The same measure, in the same setting: then `CN1C(=O)OC(C)(C)C1=O`, with “inactive”; and `CC(=O)[C@H]1CC[C@H]2[C@@H]3C=CC4=CC(=O)CC[C@@]4(C)[C@H]3CC[C@]12C`, with “inactive”; and `CCC(C)[C@@H](N)C(=O)O` (stereo not given in full), with “inactive”.
Still for that read-out and setting: then `O=C(O)C1=C(CSc2nnnn2CS(=O)(=O)O)CS[C@@H]2[C@H](NC(=O)[C@H](O)c3ccccc3)C(=O)N12`, with “inactive”.
For `CCCCO`, the Potency result was “inactive”.
On the same count and under the same terms, then `NC(=O)[C@@H]1CCCN1C(=O)[C@H](Cc1cnc[nH]1)NC(=O)[C@@H]1CCC(=O)N1`, with “inactive”.
The same measure, in the same setting: then `CCOc1ccc(S(=O)(=O)O)c2cccnc12`, with “inactive”.
Still for that read-out and setting: then `[O-][N+](=Nc1ccccc1)c1ccccc1`, with “inactive”; and `CN[C@@H]1[C@H](O[C@H]2[C@H](O[C@H]3[C@H](O)[C@@H](O)[C@H](N=C(N)N)[C@@H](O)[C@@H]3N=C(N)N)O[C@@H](C)[C@]2(O)C=O)O[C@@H](CO)[C@H](O)[C@H]1O`, with “inactive”; and `CCC(O)c1ccccc1` (stereo not given), with “inactive”.
For the compound `NC(=O)[C@H]1O[C@@H](O)[C@H](O)[C@@H](O)[C@@H]1O`, the Potency result was “inactive”.
On the same count and under the same terms, the entry for `CCN(CC)CCOC(=O)c1cccnc1` is “inactive”; for `CCOC(C)OCC` it is “inactive”; for `NC(=O)C1c2ccccc2CCc2ccccc21` it is “inactive”.
Take `Nc1nc(=O)n([C@@H]2CS[C@H](CO)O2)cc1F`: the Potency result was “inactive”.
